MK inhibit: inhibitors of Streptococcus pneumoniae mevalonate kinase; inhibition, % at 10 µM; purified MK, PK/LDH-coupled NADH absorbance 340 nm; actives 0.48% (n = 65,000);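 active means ranked among the strongest by inhibition in the single 10 µM screen, a fixed top-ranked set picked for dose follow-up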
A340 absorber: compounds absorbing at 340 nm | compound absorbance at 340 nm, fold over control | fold change at 10 µM | 65,000 tested, under 10 active | AID 708;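 active means at 10 µM dose, initial 340 nm absorbance at least 2 fold that of control wells; inactive means change under 2 fold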;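 further: initial absorbance extrapolated from kinetic A340 decline of NADH oxidation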
PMK inhibit: S. pneumoniae PMK inhibition; purified PMK, PK/LDH-coupled NADH absorbance 340 nm; inhibition, % at 10 µM; actives 0.49% (n = 65,000); AID 539;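 active means top-ranked compounds by inhibition in the single 10 µM screen, taking a fixed number of the strongest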;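 further: 0% = full reaction with DMSO carrier and 100% = background rate without enzyme reaction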
NADH coupling: blocks coupling enzymes of NAD/NADH assays | IC50, µM (titrated, usually from 10 µM), for the others: top-dose inhibition | AID 774 | coupled PK/LDH NADH assays, four targets | actives 0.02% (n = 65,000);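 active means single-dose screening hits from any of four coupled enzyme assays that gave an IC50 when retested across doses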;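 further: the DPM-DC format reads NADH fluorescence rather than 340 nm absorbance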
Autofluor 339: intrinsic fluorescence of library compounds, ex339/em460 – biochemical, MLSMR library, data from DPM-DC assay, artefact control, profiling panel; fluorescence fold increase at 10 µM; actives 5.5% (n = 65,000); compound autofluorescence, ex339/em460 nm, NADH buffer; stronger effect = higher value; 1 = no-compound wells, NADH background; AID 709;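 active means at 10 µM, mean starting fluorescence two-fold or more over control wells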;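 further: signal is the first read of a kinetic run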
Spn DPM-DC inh: inhibitors of Streptococcus pneumoniae diphosphomevalonate decarboxylase | purified DPM-DC, PK/LDH coupled NADH fluorescence | calls only at 10 µM | actives 0.49% (n = 65,000) | AID 556;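 active means the 320 compounds with the highest percent inhibition in the single-dose primary screen, excluding strongly autofluorescent ones, cut at about 32% in these data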;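 further: kinetic rate of NADH fluorescence loss reporting ADP formed by the decarboxylase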
* marks the source's active call; other numbers are inactive results; i = inactive; . = not tested or not shown; + = active, no number; [ ] = remark or other dose. This is a sample that favours compounds with a hit; in the whole collection about 6.5% have one here.

SMILES	MK inhibit	A340 absorber	PMK inhibit	NADH coupling	Autofluor 339	Spn DPM-DC inh
COc1ccc(N2CCN(CCNS(=O)(=O)c3cccc4nsnc34)CC2)cc1	30	1	33*	10%	1.1	+
Cc1cc(N2CCOCC2)nc2cc(O)ccc12	5	1.1	3	4%	2.2*	.
CCOC(=O)CNC(=O)c1cnn2cccnc12	17	1.1	4	13%	2.3*	i
CCOC(=O)c1c(-c2ccccc2)csc1NC(=O)c1nn(CC)cc1Br	4	1.1	4	4%	3.5*	.
CC1(C)CCCN(C(=O)c2coc(=O)c(Br)c2)C1	5	1.1	6	6%	3.7*	.
CCCCN(Cc1cc2cc(OC)ccc2[nH]c1=O)C(=O)COc1ccccc1	8	1	7	4%	1.9	i
CCOc1ccc(S(=O)(=O)NC(C)(C)C)cc1-c1nc2c(C(C)(C)C)nn(C)c2c(=O)[nH]1	0	1.1	6	2%	1.1	i
CCOc1nc(-c2ccccc2)ccc1-c1noc(-c2ccc(OC)c(OC)c2)n1	4	1	14	4%	1.8	+[fluoresces]
CCn1c(SCC(=O)c2ccccc2)nc2c(c1=O)SC(C)C2 (stereo not given)	40*	1.1	12	17%	1.2	i
CCOC(=O)c1c(NC(=O)c2cccs2)sc2c1CCCC2	14	1.1	19	17%	2.3*	.
CCOc1ccc(N(Cc2cc3cc(OC)ccc3[nH]c2=O)S(C)(=O)=O)cc1	4	1	5	12%	2.8*	i
COC(=O)c1cc(COc2ccc3oc(C)c(C(=O)OC)c3c2)c(C)o1	3	1	9	4%	1.1	i
CC1Cc2ccccc2C(=O)N1 (stereo not given)	10	1	11	8%	1.1	i
CCCCn1c(NC(C)=O)c(C#N)c2nc3ccccc3nc21	11	1.1	15	13%	3.8*	.
CCOc1ccc(OCC(=O)N2CCOCC2)cc1	11	1.1	0	4%	1.1	i
O=C1CS/C(=N\c2ccccn2)N1C1CCCCC1	8	0.96	15	8%	1.1	i
COc1ccc(C)cc1NC(=O)c1cnc2scc(C)n2c1=O	0	1.1	9	5%	2.1*	.
CCC(=O)Nc1c(C#N)c2nc3ccccc3nc2n1-c1ccccc1C	10	1	7	5%	3.1*	.
Cc1ccc(S(=O)(=O)n2nc(-c3cccnc3)nc2N)cc1	9	1	3	4%	1.1	i
N#Cc1nc(COc2ccccc2)oc1N1CCN(c2cccc(Cl)c2)CC1	0	1.1	1	0%	1.1	i
CCCC(=O)Nc1cccc(-c2nc3ccccc3o2)c1	5	1.1	2	2%	1.1	i
O=C(NCc1ccc2c(c1)OCO2)c1cc(S(=O)(=O)N2CCCCC2)ccc1F	0	1	12	4%	1	i
Cc1nn(CC(=O)Nc2cccnc2N2CCOCC2)c(=O)c2ccccc12	3	1	0	1%	1.1	i
Cc1cc(N2CCN(C(=O)c3ccco3)CC2)n2nc(C)c(-c3ccc(Cl)cc3)c2n1	15	1.1	19	17%	3.7*	.
COc1ccc(Cc2noc(-c3ccc(C)cc3)n2)cc1	0	1.1	0	1%	1.1	i
SMILES	MK inhibit	A340 absorber	PMK inhibit	NADH coupling	Autofluor 339	Spn DPM-DC inh
CCOC(=O)c1[nH]c2ccccc2c1N=CN(CC)CC	0	1	4	1%	1.2	i
CCOC(=O)c1oc2ccc3c(c2c1C)C(=O)CC1(CCN(C(=O)OCC)CC1)O3	9	1	5	5%	1.5	i
Cc1cc(C)n(-c2nc(-n3nc(C)cc3C)c3c4c(sc3n2)COC(C)(C)C4)n1	11	1.1	0	7%	1.3	i
CCCCC(CCC(=O)Nc1ccccc1C(=O)OCC)C(=O)O (stereo not given)	3	0.99	17	7%	1.1	i
Nc1ccc2oc(CCc3ccccc3)nc2c1	7	0.97	12	9%	1.2	i
COc1ccc(Cn2nnnc2C(c2ccccn2)N2CCN(c3cc(Cl)ccc3C)CC2)cc1 (stereo not given)	4	1	28*	3%	1	i
COc1ccc2[nH]c3nc(SCc4nnc(-c5ccc(C)cc5)o4)nnc3c2c1	13	1.1	16	10%	1.1	i
O=C(Nc1ccccc1C(=O)Nc1ccccc1C(=O)NCc1ccco1)c1ccco1	8	1.1	0	5%	2.3*	i
COCC(=O)Nc1c(C(=O)Nc2cccc(OC)c2)oc2ccccc12	7	1.1	8	5%	1.3	i
CCCCn1c(=NC(=O)c2ccco2)c(C(=O)OCC)cc2c(=O)n3ccccc3nc21	12	1	0	6%	2.2*	.
Cc1ccc(-c2nn3c(C)nnc3s2)cc1NC(=O)c1ccc(-c2ccc(Cl)cc2Cl)o1	6	1.1	2	4%	3.7*	.
CC(C)NC(=O)CSc1nnc(-c2ccc(S(=O)(=O)N3CCCC3)cc2)n1CC1CCCO1 (stereo not given)	45*	0.98	11	19%	1.1	i
CN(C)CCCNc1oc(-c2ccc(Cl)cc2)nc1C#N	7	1	6	7%	4.8*	.
COC(=O)c1ccc2c(=O)n(CCC3=CCCCC3)c(SCC(=O)N3CCCC3)nc2c1	2	1	23	8%	1.6	i
CCCCc1ccc(NC(=O)COCC)cc1	6	0.99	0	1%	1	i
COc1ccc(-c2ccc(-c3noc(-c4ccco4)n3)c(OC)n2)cc1	10	1.2	1	6%	3.7*	.
Cc1cc(=O)oc2cc(OCC(O)CN3CCc4ccccc4C3)ccc12 (stereo not given)	0	1.1	17	9%	4.2*	.
COc1ccccc1N1C(=O)N(C(C)=O)C2C1Nc1ccccc1N2C (stereo not given)	1	1	1	1%	1.2	i
O=C(Cn1cnc2ccccc21)Nc1cc(C(F)(F)F)ccc1N1CCOCC1	0	1	14	5%	1.1	i
CCc1nc2c(c(=O)[nH]1)C1(CCCC1)Cc1ccccc1-2	8	1.1	0	3%	1.2	i
CCCCC(=O)Nc1nn(C)c2nc3c(C)cccc3cc12	10	1	15	12%	2.4*	i
Cc1ccc(-n2nc3ccc(N)cc3n2)cc1	6	1.1	7	7%	2.1*	.
O=C1CCCc2[nH]nc(-c3cccnc3)c21	6	1	12	6%	1.1	i
COc1ccc2[nH]c(=O)c(CN(C(=O)NC3CCCCC3)C3CCCC3)cc2c1	9	1	10	10%	2.5*	i
COc1cc(C(=O)Nc2ccc(OCC(=O)O)cc2)cc(OC)c1OC	5	1	0	2%	1.1	i

Bioassay records: PubChem BioAssay, SRMLSC
